Results on 105 compounds are retold here after ChEMBL document CHEMBL4513216, “Probing the Open Global Health Chemical Diversity Library for Multistage-Active Starting Points for Next-Generation Antimalarials” (ACS Infect Dis, 2020).

Among all 69,000 compounds or so, about 8,600 (12%) showed an effect of 50% or more. The sample holds strong results, similar compounds and a random draw of the others, so the mix is not that of the screen.

This assay deals with Plasmodium berghei. The experiment in a line: Screen against P. berghei liver stage (PbLuc), transformed with Luciferase, at 10uM. It is filed as functional, HepG2. The following applies: tested at 10 uM.
Consider `CN1CCC(NC(=O)Nc2cnn(-c3ccccc3Cl)c2)C1=O` (stereo not given), for which the INHIBITION is 37.7%.
For `COCC1CN(CC2CC2)Cc2ncn(CC3CC3)c21` (stereo not given) the value was 13.5%; for `Cc1noc(CN2CCC(c3ccnn3CCO)CC2)n1`, 49.6%.
In the case of `COc1cccc2c1OCC(C(=O)N(C)CCCc1cnn(C)c1)C2` (stereo not given) it was 40.9%; in that of `CC(C)c1cc(C(=O)N2CCOC3(CCCC3)C2)no1`, 50.4%.
In the case of `CC(C)NC(=O)c1ccc2c(c1)nc1n2CCN(Cc2ccco2)C1`, the INHIBITION is -11.4%.
Take `Cc1csc([C@H]2C[C@@H]3CCN(Cc4cnn(C)c4)C[C@H]3O2)n1`: the INHIBITION was determined as -63.5%.
In the case of `COc1cccc2c(=O)n(Cc3nc(C)cc(O)n3)cnc12` it was 1.56%; in that of `CCOC(=O)CN(C)Cc1cnc(C)s1`, 8.38%.
For `Cc1ccccc1-n1cc(CN(C)C(=O)CC2C(=O)NCCN2C)cn1` (stereo not given) the value was 42.3%; for `CC(C)(CNc1cccc(Cl)c1)NC(=O)C1CCCN(CC(N)=O)C1` (stereo not given), 69.9%.
In the case of `CC(=O)Nc1nc(C2CCN(C(=O)Cc3ccccc3)CC2)cs1` it was 0.301%; in that of `O=C(NCCCn1cccn1)N1CCCC1c1cccs1` (stereo not given), 25.2%; in that of `CCNC(=O)NC(=O)CN1CCC(c2cccc(F)c2)C1` (stereo not given), 15.8%.
`CC[C@@H]1N(Cc2cc(OC)cc(OC)c2)CCC[C@]12CCC(=O)N2C`: the INHIBITION is -54.1%.
For `O=C(NCCO)Nc1cccc(Cl)c1SC(F)F` the value was 13%; for `COCCN1CCC(c2cncc(-c3cccc(Cl)c3)n2)CC1`, -5.71%.
As to `Cn1cc(C2CCCN2C(=O)Cn2c(=O)oc3ccccc32)cn1` (stereo not given), the INHIBITION is -19.1%.
In the case of `Cc1ncsc1C(=O)N(Cc1cccs1)C1CC1` it was 6.25%; in that of `CCN1C[C@H]2CCN(C(=O)Cc3cccc(OC)c3)CC[C@H]2S1(=O)=O`, 52.4%.
For `c1ccc(OCc2n[nH]c3c2CN(CC2CC2)C3)nc1` the value was -23.3%.
Take `CC(=O)N(Cc1ncc(C)o1)C1CCN(Cc2nnc(C3CC3)o2)C1` (stereo not given): the INHIBITION is reported as 34.9%.
In the case of `Cn1cccc1C(O)CNS(=O)(=O)c1ccccc1F` (stereo not given), the INHIBITION was 51%.
As to `CC(C(=O)NCc1ccnc(OCC(F)(F)F)c1)n1cncn1` (stereo not given), the INHIBITION is -18.2%.
For `Cc1csc(CCNC(=O)C2CCN(CC(N)=O)CC2)n1` the value was -23.5%; for `Cc1cc(C)c(CNC(=O)CC2CCCO2)c(=O)[nH]1` (stereo not given), 14.55%; for `COc1cccc(CN(C)C(=O)CN2CCN(c3nccs3)CC2)c1`, 60.4%.
In the case of `NCC1[C@H]2CN(Cc3ccccc3)C[C@@H]12` (stereo not given in full), the INHIBITION is given as 5.73%.
For `Fc1ccc(CNCCn2cccn2)c(Cl)c1` the value was 64.1%; for `CCc1nnc(CN2CCc3ccc(S(N)(=O)=O)cc32)o1`, 18%; for `COC(=O)c1cc2c(=O)n(C3CCCC3)ccc2nc1C`, 46.1%.
On to `O=S(=O)(CCNCc1cc(O)c2cc(F)ccc2n1)N1CCCC1`, for which the INHIBITION is 58.2%.
For `Cc1n[nH]c(C)c1CCC(=O)N(C)Cc1cn[nH]c1-c1ccc(F)cc1` the value was 11.8%; for `COC(=O)c1sccc1NC(=O)C1CCCN1C(=O)c1ccco1` (stereo not given), -62.2%; for `Cc1noc(C)c1C(=O)N1CCCN(Cc2cscn2)CC1`, 9.64%.
In the case of `Cc1cnn(CC2CCCN2CC(=O)NCc2ccccn2)c1` (stereo not given) it was -28.9%; in that of `COCCNc1nc(-c2ccc(S(=O)(=O)N3CCCCC3)cc2)cs1`, -1.16%; in that of `COc1cc(N2C[C@@H]3COC[C@]3(COc3ccc(C#N)cn3)C2)ncn1`, 71.1%.
For `CCc1nc(C2CCCN2C(=O)c2ccc(N(C)C)nn2)no1` (stereo not given) the value was 24.295%; for `CN(Cc1ccccc1Cl)C(C(=O)O)c1ccc(F)c(CO)c1` (stereo not given), 63.8%.
As to `CC(C)COc1cncc(NC(CO)c2ccco2)n1` (stereo not given), the INHIBITION came to 45.6%.
Turning to `Cc1cc(C)c2c(c1)C(CC(=O)O)C(=O)N2` (stereo not given), the INHIBITION amounted to 54.8%.
For `CCOCC(=O)N1C[C@@H]2CCN(c3cnccn3)C[C@@H]2C1` the value was 32.1%; for `COc1ccc(C(CNC(=O)c2c(C)noc2C)N(C)C)cc1` (stereo not given), 50.75%.
In the case of `Cc1ccc2c(c1)C(=O)CC1(CCN(Cc3ccccc3)CC1)O2` it was -13.2%.
Turning to `CCOCCN1CCN(CCOC)CC1C` (stereo not given), the INHIBITION turned out to be 11.4%.
For `O=C(CC1CC1)N1C[C@@H](O)[C@H](N2CCN(c3ccccc3)CC2)C1` the value was 30.25%; for `CNc1ccnc(N2CC[C@@](O)(C3CCOCC3)[C@H](C)C2)n1`, 59.3%.
Regarding `CCNC(=O)NC(c1ccc(C)cc1)c1cccc(S(C)(=O)=O)c1` (stereo not given), the INHIBITION was found to be 31.7%.
For the compound `CCN(CC)CC(=O)N1CCN(c2nc(C)cc(OC)n2)CC1`, the INHIBITION is on record as 2.54%.
In the case of `CCCNC(=O)c1cc(C(C)C)nc(N2CCCCC2)n1` it was 44.9%; in that of `CCCS(=O)(=O)NCC(C)(O)c1ccsc1` (stereo not given), 20.9%.
In the case of `Cc1cccc(-n2cnc(Cl)c2C(=O)O)c1` it was 8.08%; in that of `CS(=O)(=O)N1CCC2(CCN(C(=O)c3cccs3)CC2)CC1`, 32.1%; in that of `Cc1ccc(CNC(=O)Cc2c(C)nc3c(c2C)c(=O)[nH]n3C)cc1`, 29.4%.
For `CS(=O)(=O)N1CCN(c2cc(-n3cccc3)ncn2)CC1` the value was 38.3%; for `COc1cccc(C2=CCN(CCN3CCOC3=O)CC2)c1`, 9.37%; for `Cn1ncc2c1CCCC2NCc1ccc(Br)s1` (stereo not given), 35.3%.
Regarding `O=C(NC1CC1)c1cc(C(F)(F)F)cc(C(=O)NC2CC2)n1`, the INHIBITION is 5.21%.
Take `COc1ccnc(CN2CCCC(CCc3ccc(F)cc3)C2)c1OC` (stereo not given): the INHIBITION is 94.8%.
For `O=C(Nc1ncnc2c1CCC2)c1cccc(F)c1` the value was -44.2%; for `COc1ccc(Br)cc1CN(C)C(C)c1nc(C)no1` (stereo not given), 4.82%.
For `O=C1C(NCc2ccc3c(c2)CCO3)CCN1Cc1ccccc1` (stereo not given) the value was 6.88%.
Regarding `O=C(O)c1cc2c(nc1O)CC(c1cccc(Cl)c1)CC2=O` (stereo not given), the INHIBITION turned out to be -23.7%.
For `CNC(=O)COc1ccccc1CNC1CCc2nc(C)nn2C1` (stereo not given) the value was -24.4%; for `CNC(=O)c1nc(COc2c(C)occc2=O)no1`, -11.9%; for `Cc1ccccc1N(CC(=O)NCCc1nnc2n1CCC2)S(C)(=O)=O`, -9.51%.
For `CC(=O)Nc1cccc(CNC(=O)N(C)Cc2ccccc2)c1` the value was -25%; for `Cc1cccc(CN2C[C@@H]3CN(C(=O)c4cnoc4C)C[C@@H]3C2=O)n1`, 1.34%; for `Cn1c(=O)c2c(n3ncnc13)NC(=O)CC2c1cccc(F)c1` (stereo not given), 41.6%.
For `CCOc1ccc(C(=O)CCC(=O)N(C)Cc2nc(C)c[nH]2)cc1C` the value was 63.4%.
In the case of `N#Cc1ccc2c(c1)CN(C(=O)c1nc[nH]n1)C2c1cnco1` (stereo not given), the INHIBITION is 64.5%.
`Cc1nn(C)cc1-c1cc(C(=O)N2CCc3ncc(Cl)cc3C2)on1`: the INHIBITION worked out at 7.15%.
As to `CCCn1ncc(-c2ccnc(N[C@@H]3C[C@H]4CC[C@@H]3C4)n2)c1C`, the INHIBITION is given as 49.9%.
For `Cc1ccc2c(c1)C(NC(C)C)CC21CCNCC1` (stereo not given) the value was -46.4%; for `O=C(NCC1CC1)C1CSCN1S(=O)(=O)c1ccccc1` (stereo not given), -35.9%; for `Cn1cc(C(=O)N2CCOc3ccccc32)ccc1=O`, 51.8%.
For `O=C(O)c1cccc(CN2CCCC(c3ccn[nH]3)C2)c1` (stereo not given), the INHIBITION amounted to 21.45%.
On to `NCC1(c2cccc(F)c2)CCOCC1`, for which the INHIBITION is recorded as 50.2%.
Regarding `Cc1cc(CNC2(c3ccccc3F)CC2)no1`, the INHIBITION is on record as -4.73%.
Regarding `Cn1cccc1C(=O)N1C[C@@H]2CCN(c3cccnc3)C[C@@H]2C1`, the INHIBITION is 36.9%.
On to `OCCn1cc(CN2CCN(CCOCC(F)(F)F)CC2)cn1`, for which the INHIBITION is on record as 54.9%.
In the case of `Cn1nccc1CNC(=O)CCn1nc(C(F)(F)F)cc1C1CC1`, the INHIBITION was -49.3%.
As to `COc1cccc(CNCCNS(=O)(=O)Cc2ccccc2)c1`, the INHIBITION is 30.2%.
In the case of `Cc1cccc(C)c1OCC(=O)NC(C)c1nnc2n1CCC2` (stereo not given) it was -29.2%; in that of `CC[C@@H](CO)NC(=O)c1cccc(CCC(C)(C)O)c1`, 5.78%.
In the case of `O=C(CC1CCCC1)N1CCC(c2cc3ncccc3c(O)n2)CC1` it was -2.11%.
Regarding `CCCN(C(=O)c1cccnc1)c1nc2c(s1)CCc1c-2cnn1C`, the INHIBITION amounted to 78.2%.
For `Cc1csc([C@@H]2C[C@@H]3CCN(C(=O)c4ccnnc4)C[C@H]3O2)n1` the value was -19%.
For `COc1ccc(OC2CCN(C(=O)C3CCCN(C)C3)CC2)cc1` (stereo not given) the value was 67.5%; for `CCN1C[C@H]2N(c3ncccn3)CCC[C@@]2(C(=O)NCC2CC2)C1`, 19.5%; for `O=C1C(Nc2ncccn2)CCN1c1ccccc1OC(F)F` (stereo not given), -10.7%.
In the case of `O=C(CC1CCCC1)N[C@H]1CN(Cc2c[nH]cn2)C[C@@H]1C1CC1` it was 45.2%; in that of `NS(=O)(=O)CC1CCCN(C(=O)CCCC2CCCC2)C1` (stereo not given), 43.8%; in that of `Cc1cc(C(=O)N2CCCC(c3ccc(C(=O)O)cc3)C2)c(C)o1` (stereo not given), 9.52%.
Consider `CC(C)COC(C)C(=O)NCCNS(C)(=O)=O` (stereo not given), for which the INHIBITION came to 2.29%.
In the case of `O=c1cc(CN2CC[C@@]3(O)CCCC[C@H]3C2)c2cccc3c2n1CCC3` it was 42.1%.
Take `CN1C[C@@H]2CN(C(=O)NCc3cccc(F)c3)CCC[C@]2(C(=O)O)C1`: the INHIBITION is reported as -10.5%.
For `CCOc1ncccc1NC(=O)NC1CCN(c2ncccn2)CC1` the value was -19.9%.
In the case of `CCS(=O)(=O)Nc1ccc2c(c1)OCC(C)(C)C(=O)N2C` it was 25.8%.
On to `CCc1cnc2c(c1Nc1cccc(OC)c1)c(=O)n(C)c(=O)n2C`, for which the INHIBITION was -31%.
In the case of `Cn1nc2c(cc1=O)CN(c1ncnc3sccc13)CC2` it was 42.3%; in that of `CNC(=O)CCNC(=O)Nc1cccc(Cl)c1SC(F)F`, 60.3%; in that of `CC1(C)CC1(C(=O)N1CC(c2cccnc2)C1)c1ccccc1F` (stereo not given), 28.7%.
For `Cn1cnc(S(=O)(=O)NCCN2CCCCCC2)c1Cl` the value was 31.2%.
